± gives the standard deviation of the averaged measurements.
How the values were obtained:
Assay in all cases: promoter activity interaction Z-score (Lux/OD deviation from empty-vector control); higher = stronger promoter induction by the compound
[1] = system: E. coli BW25113 acrABp lux reporter
Method in brief: (§1)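 Reporter strains of E. coli BW25113 grew at 37°C in 40 µl LB Lennox in 384-well plates. Readings of OD600 and luminescence were taken every 30 min over 12 h, integrated over 0–8 h (wild type) or 1–9 h (deletion strains), and wells below 10% of the median growth value were excluded. Scores are Z-transformed residuals of growth-normalised luminescence from a fit against a control.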

[2] = system: E. coli BW25113 micFp lux reporter
Method in brief: as §1

[3] = system: E. coli BW25113 ompFp lux reporter
Method in brief: as §1

[4] = system: E. coli BW25113 robp lux reporter
Method in brief: as §1

[5] = system: E. coli BW25113 soxSp lux reporter
Method in brief: as §1

[6] = system: E. coli BW25113 tolCp lux reporter
Method in brief: as §1

[7] = system: E. coli BW25113 marRABp lux reporter
Method in brief: as §1

[8] = 0.064 µg/ml, genetic background: wild type
[9] = 0.064 µg/ml, genetic background: ΔmarA
[10] = 0.064 µg/ml, genetic background: Δrob
[11] = 0.064 µg/ml, genetic background: ΔsoxS
[12] = 0.13 µg/ml, genetic background: wild type
[13] = 0.13 µg/ml, genetic background: ΔmarA
[14] = 0.13 µg/ml, genetic background: Δrob
[15] = 0.13 µg/ml, genetic background: ΔsoxS
[16] = 0.26 µg/ml, genetic background: wild type
[17] = 0.26 µg/ml, genetic background: ΔmarA
[18] = 0.26 µg/ml, genetic background: Δrob
[19] = 0.26 µg/ml, genetic background: ΔsoxS
[20] = 0.51 µg/ml, genetic background: wild type
[21] = 3.1 µg/ml, genetic background: wild type
[22] = 3.1 µg/ml, genetic background: ΔmarA
[23] = 3.1 µg/ml, genetic background: Δrob
[24] = 3.1 µg/ml, genetic background: ΔsoxS
[25] = 6.1 µg/ml, genetic background: wild type
[26] = 6.1 µg/ml, genetic background: ΔmarA
[27] = 6.1 µg/ml, genetic background: Δrob
[28] = 6.1 µg/ml, genetic background: ΔsoxS
[29] = 12.2 µg/ml, genetic background: wild type
[30] = 12.2 µg/ml, genetic background: ΔmarA
[31] = 12.2 µg/ml, genetic background: Δrob
[32] = 12.2 µg/ml, genetic background: ΔsoxS
[33] = 24.5 µg/ml, genetic background: wild type
[34] = 24.5 µg/ml, genetic background: Δrob
[35] = 24.5 µg/ml, genetic background: ΔsoxS
[36] = 24.5 µg/ml, genetic background: ΔmarA

C[C@H]1c2cccc(O)c2C(=O)C2=C(O)[C@]3(O)C(=O)C(C(N)=O)=C(O)[C@@H](N(C)C)[C@@H]3[C@@H](O)[C@@H]21 [Doxycycline]
promoter activity interaction Z-score [1, 8]: 0.468 ± 0.23 | promoter activity interaction Z-score [1, 9]: -0.101 ± 0.52 | promoter activity interaction Z-score [1, 10]: 0.667 ± 0.18 | promoter activity interaction Z-score [1, 11]: 0.902 ± 0.18 | promoter activity interaction Z-score [1, 12]: 1.36 ± 0.11 | promoter activity interaction Z-score [1, 13]: 0.0555 ± 0.26 | promoter activity interaction Z-score [1, 14]: 2.17 ± 0.61 | promoter activity interaction Z-score [1, 15]: 2.67 ± 1.3 | promoter activity interaction Z-score [1, 16]: 3.4 ± 0.4 | promoter activity interaction Z-score [1, 17]: -0.561 ± 0.26 | promoter activity interaction Z-score [1, 18]: 3.18 ± 0.3 | promoter activity interaction Z-score [1, 19]: 3.94 ± 0.66 | promoter activity interaction Z-score [2, 8]: 1.47 ± 0.83 | promoter activity interaction Z-score [2, 9]: 0.45 ± 0.069 | promoter activity interaction Z-score [2, 10]: -0.0978 ± 0.028 | promoter activity interaction Z-score [2, 11]: 0.831 ± 0.11 | promoter activity interaction Z-score [2, 12]: 2.59 ± 0.24 | promoter activity interaction Z-score [2, 13]: 0.672 ± 0.35 | promoter activity interaction Z-score [2, 14]: 0.226 ± 0.065 | promoter activity interaction Z-score [2, 15]: 2.53 ± 0.24 | promoter activity interaction Z-score [2, 16]: 1.58 ± 0.61 | promoter activity interaction Z-score [2, 17]: 1.02 ± 0.22 | promoter activity interaction Z-score [2, 18]: -0.177 ± 0.23 | promoter activity interaction Z-score [2, 19]: 2.84 ± 1.2 | promoter activity interaction Z-score [2, 20]: -0.656 ± 0.6 | promoter activity interaction Z-score [3, 8]: 2.17 ± 0.36 | promoter activity interaction Z-score [3, 9]: 2.03 ± 0.54 | promoter activity interaction Z-score [3, 10]: 2.36 ± 0.68 | promoter activity interaction Z-score [3, 11]: 2.91 ± 0.58 | promoter activity interaction Z-score [3, 12]: 2.54 ± 0.84 | promoter activity interaction Z-score [3, 13]: 1.92 ± 0.47 | promoter activity interaction Z-score [3, 14]: 2.05 ± 0.15 | promoter activity interaction Z-score [3, 15]: 3.33 ± 0.7 | promoter activity interaction Z-score [3, 16]: 0.914 ± 0.97 | promoter activity interaction Z-score [3, 17]: -0.13 ± 1.5 | promoter activity interaction Z-score [3, 18]: -1.55 ± 0.46 | promoter activity interaction Z-score [3, 19]: 2.96 ± 1.1 | promoter activity interaction Z-score [4, 8]: 0.541 ± 0.37 | promoter activity interaction Z-score [4, 9]: 0.726 ± 0.57 | promoter activity interaction Z-score [4, 10]: 0.325 ± 0.7 | promoter activity interaction Z-score [4, 11]: 1.37 ± 0.15 | promoter activity interaction Z-score [4, 12]: -0.332 ± 0.71 | promoter activity interaction Z-score [4, 13]: -0.921 ± 0.38 | promoter activity interaction Z-score [4, 14]: -0.263 ± 1.5 | promoter activity interaction Z-score [4, 15]: 0.43 ± 1.4 | promoter activity interaction Z-score [4, 16]: -1.3 ± 0.03 | promoter activity interaction Z-score [4, 17]: -1.65 ± 0.046 | promoter activity interaction Z-score [4, 18]: -2.35 ± 0.43 | promoter activity interaction Z-score [4, 19]: -1.67 ± 0.45 | promoter activity interaction Z-score [4, 20]: -0.891 ± 0.46 | promoter activity interaction Z-score [5, 8]: 0.306 ± 0.015 | promoter activity interaction Z-score [5, 9]: 0.57 ± 0.091 | promoter activity interaction Z-score [5, 10]: 0.328 ± 0.17 | promoter activity interaction Z-score [5, 11]: 0.664 ± 0.32 | promoter activity interaction Z-score [5, 12]: 0.688 ± 0.29 | promoter activity interaction Z-score [5, 13]: 0.899 ± 0.1 | promoter activity interaction Z-score [5, 14]: 0.658 ± 0.49 | promoter activity interaction Z-score [5, 15]: 1.87 ± 0.49 | promoter activity interaction Z-score [5, 16]: 1.52 ± 0.49 | promoter activity interaction Z-score [5, 17]: 2.111 ± 0.021 | promoter activity interaction Z-score [5, 18]: 0.693 ± 0.49 | promoter activity interaction Z-score [5, 19]: 2.44 ± 1 | promoter activity interaction Z-score [5, 20]: 1.1 ± 0.16 | promoter activity interaction Z-score [6, 8]: 0.271 ± 0.51 | promoter activity interaction Z-score [6, 9]: 1.62 ± 0.076 | promoter activity interaction Z-score [6, 10]: -0.121 ± 0.96 | promoter activity interaction Z-score [6, 11]: 0.793 ± 0.57 | promoter activity interaction Z-score [6, 12]: 0.44 ± 0.19 | promoter activity interaction Z-score [6, 13]: 0.772 ± 1.2 | promoter activity interaction Z-score [6, 14]: 0.309 ± 0.4 | promoter activity interaction Z-score [6, 15]: 2.09 ± 0.67 | promoter activity interaction Z-score [6, 16]: 0.167 ± 0.028 | promoter activity interaction Z-score [6, 17]: 0.714 ± 0.019 | promoter activity interaction Z-score [6, 18]: 2.36 ± 3.6 | promoter activity interaction Z-score [6, 19]: 2.12 ± 1 | promoter activity interaction Z-score [6, 20]: 0.561 ± 1.1

COc1ccc(C[C@H](N)C(=O)N[C@H]2[C@@H](O)[C@H](n3cnc4c(N(C)C)ncnc43)O[C@@H]2CO)cc1 [Puromycin]
promoter activity interaction Z-score [1, 21]: -0.169 ± 0.22 | promoter activity interaction Z-score [1, 22]: 0.738 ± 0.17 | promoter activity interaction Z-score [1, 23]: 0.211 ± 0.055 | promoter activity interaction Z-score [1, 24]: 0.2622 ± 0.0026 | promoter activity interaction Z-score [1, 25]: -0.104 ± 0.052 | promoter activity interaction Z-score [1, 26]: 0.582 ± 0.0062 | promoter activity interaction Z-score [1, 27]: 0.153 ± 0.24 | promoter activity interaction Z-score [1, 28]: 0.199 ± 0.57 | promoter activity interaction Z-score [1, 29]: -0.0259 ± 0.33 | promoter activity interaction Z-score [1, 30]: -0.302 ± 0.48 | promoter activity interaction Z-score [1, 31]: 0.308 ± 0.44 | promoter activity interaction Z-score [1, 32]: 0.649 ± 0.26 | promoter activity interaction Z-score [1, 33]: 3.35 ± 1.5 | promoter activity interaction Z-score [1, 34]: 3.54 | promoter activity interaction Z-score [1, 35]: 0.855 | promoter activity interaction Z-score [7, 21]: 0.00293 ± 0.13 | promoter activity interaction Z-score [7, 22]: 0.189 ± 0.15 | promoter activity interaction Z-score [7, 23]: 0.309 ± 0.18 | promoter activity interaction Z-score [7, 24]: 0.0658 ± 0.096 | promoter activity interaction Z-score [7, 25]: 0.213 ± 0.31 | promoter activity interaction Z-score [7, 26]: 0.623 ± 0.33 | promoter activity interaction Z-score [7, 27]: 0.273 ± 0.14 | promoter activity interaction Z-score [7, 28]: 0.534 ± 0.15 | promoter activity interaction Z-score [7, 29]: 0.362 ± 0.15 | promoter activity interaction Z-score [7, 30]: 0.61 ± 0.46 | promoter activity interaction Z-score [7, 31]: 0.305 ± 0.046 | promoter activity interaction Z-score [7, 32]: 0.522 ± 0.076 | promoter activity interaction Z-score [7, 33]: 1.38 ± 0.23 | promoter activity interaction Z-score [7, 34]: 2.58 | promoter activity interaction Z-score [2, 21]: 0.0526 ± 0.12 | promoter activity interaction Z-score [2, 22]: 0.103 ± 0.069 | promoter activity interaction Z-score [2, 23]: 0.103 ± 0.15 | promoter activity interaction Z-score [2, 24]: 0.0839 ± 0.0077 | promoter activity interaction Z-score [2, 25]: 0.357 ± 0.041 | promoter activity interaction Z-score [2, 26]: 0.0213 ± 0.081 | promoter activity interaction Z-score [2, 27]: 0.102 ± 0.074 | promoter activity interaction Z-score [2, 28]: 0.145 ± 0.035 | promoter activity interaction Z-score [2, 29]: 0.699 ± 0.21 | promoter activity interaction Z-score [2, 30]: -0.00373 ± 0.096 | promoter activity interaction Z-score [2, 31]: 0.459 ± 0.3 | promoter activity interaction Z-score [2, 32]: 0.738 ± 0.034 | promoter activity interaction Z-score [2, 33]: 1.71 ± 0.31 | promoter activity interaction Z-score [2, 36]: -0.484 | promoter activity interaction Z-score [2, 34]: 0.834 ± 0.41 | promoter activity interaction Z-score [2, 35]: 1.39 ± 0.35 | promoter activity interaction Z-score [3, 21]: 0.322 ± 0.085 | promoter activity interaction Z-score [3, 22]: 1.17 ± 0.67 | promoter activity interaction Z-score [3, 23]: 0.656 ± 0.1 | promoter activity interaction Z-score [3, 24]: 0.816 ± 0.3 | promoter activity interaction Z-score [3, 25]: 0.855 ± 0.35 | promoter activity interaction Z-score [3, 26]: 1.33 ± 0.85 | promoter activity interaction Z-score [3, 27]: 0.692 ± 0.034 | promoter activity interaction Z-score [3, 28]: 0.84 ± 0.13 | promoter activity interaction Z-score [3, 29]: 0.351 ± 0.31 | promoter activity interaction Z-score [3, 30]: 0.942 ± 0.49 | promoter activity interaction Z-score [3, 31]: 0.448 ± 0.37 | promoter activity interaction Z-score [3, 32]: 1.03 ± 0.34 | promoter activity interaction Z-score [3, 33]: 0.599 ± 1.4 | promoter activity interaction Z-score [4, 21]: 0.0602 ± 0.017 | promoter activity interaction Z-score [4, 22]: 0.523 ± 0.036 | promoter activity interaction Z-score [4, 23]: 0.5595 ± 0.0042 | promoter activity interaction Z-score [4, 24]: -0.174 ± 0.69 | promoter activity interaction Z-score [4, 25]: 0.596 ± 0.45 | promoter activity interaction Z-score [4, 26]: 0.0157 ± 0.15 | promoter activity interaction Z-score [4, 27]: 0.269 ± 0.22 | promoter activity interaction Z-score [4, 28]: 0.279 ± 0.33 | promoter activity interaction Z-score [4, 29]: -0.231 ± 0.16 | promoter activity interaction Z-score [4, 30]: 0.0377 ± 0.16 | promoter activity interaction Z-score [4, 31]: -0.211 ± 0.45 | promoter activity interaction Z-score [4, 32]: 0.0544 ± 0.43 | promoter activity interaction Z-score [4, 33]: -0.191 | promoter activity interaction Z-score [4, 36]: -0.499 | promoter activity interaction Z-score [5, 21]: -0.228 ± 0.044 | promoter activity interaction Z-score [5, 22]: -0.0397 ± 0.09 | promoter activity interaction Z-score [5, 23]: 0.102 ± 0.24 | promoter activity interaction Z-score [5, 24]: 0.373 ± 0.73 | promoter activity interaction Z-score [5, 25]: -0.0604 ± 0.21 | promoter activity interaction Z-score [5, 26]: 0.0219 ± 0.021 | promoter activity interaction Z-score [5, 27]: -0.144 ± 0.099 | promoter activity interaction Z-score [5, 28]: 0.298 ± 0.46 | promoter activity interaction Z-score [5, 29]: 0.0076 ± 0.14 | promoter activity interaction Z-score [5, 30]: 0.0786 ± 0.15 | promoter activity interaction Z-score [5, 31]: 0.00948 ± 0.09 | promoter activity interaction Z-score [5, 32]: 0.315 ± 0.021 | promoter activity interaction Z-score [5, 33]: -0.0601 ± 0.063 | promoter activity interaction Z-score [5, 36]: -0.197 ± 0.049 | promoter activity interaction Z-score [5, 34]: -0.131 ± 0.33 | promoter activity interaction Z-score [5, 35]: 0.525 ± 0.4 | promoter activity interaction Z-score [6, 21]: -0.726 ± 1 | promoter activity interaction Z-score [6, 22]: -0.59 ± 0.65

From the supplement of paper PMC12282887
